# What was measured:
# Test in all cases: DAPPL (digital affinity profiling via proximity ligation, sequencing); 10 mM Tris-HCl pH 7.5, 50 mM NaCl, 1 mM DTT, 4% glycerol, room temperature, 30 min; GST-TFs on glutathione beads, 16-mer random dsDNA library, 0.1% formaldehyde crosslink after washing; high values mean tight binding
# Conditions in all cases: protein: recombinant; tags: N-terminal GST; dsDNA, one strand shown
# [1] = molecular target: T1, FLI1 (Homo sapiens, UniProt Q01543 1-452)
# T1 sequence: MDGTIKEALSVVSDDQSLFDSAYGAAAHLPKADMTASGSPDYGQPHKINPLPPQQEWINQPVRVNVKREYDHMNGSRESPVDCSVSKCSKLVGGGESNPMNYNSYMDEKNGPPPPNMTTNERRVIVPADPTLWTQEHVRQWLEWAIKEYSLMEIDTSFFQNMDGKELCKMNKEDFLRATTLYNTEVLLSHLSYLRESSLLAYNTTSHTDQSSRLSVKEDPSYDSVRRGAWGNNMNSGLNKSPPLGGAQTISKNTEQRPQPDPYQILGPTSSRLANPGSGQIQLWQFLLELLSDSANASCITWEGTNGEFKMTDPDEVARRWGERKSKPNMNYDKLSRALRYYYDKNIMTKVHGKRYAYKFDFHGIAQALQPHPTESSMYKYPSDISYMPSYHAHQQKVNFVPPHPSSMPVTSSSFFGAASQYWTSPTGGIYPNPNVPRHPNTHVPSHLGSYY
# In short: (§1)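 Beads coated with glutathione captured GST-fused human transcription factors that had been expressed in yeast, and the factors were then given DNA barcodes and pooled with a tag-only sample. The pools were incubated with 200 nmole of a random double-stranded 16-mer DNA library in Tris/NaCl/DTT/glycerol buffer for 30 min at room temperature, washed, crosslinked with 0.1% formaldehyde and proximity-ligated with BsaI/T4 ligase at 37 °C for 1 h. PCR amplification and Illumina NextSeq500 sequencing came last. Binding signal is each hexamer's read frequency for a factor divided by its frequency for the tag-only sample.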
# [2] = molecular target: T2, ELK1 (Homo sapiens, UniProt P19419 1-428)
# T2 sequence: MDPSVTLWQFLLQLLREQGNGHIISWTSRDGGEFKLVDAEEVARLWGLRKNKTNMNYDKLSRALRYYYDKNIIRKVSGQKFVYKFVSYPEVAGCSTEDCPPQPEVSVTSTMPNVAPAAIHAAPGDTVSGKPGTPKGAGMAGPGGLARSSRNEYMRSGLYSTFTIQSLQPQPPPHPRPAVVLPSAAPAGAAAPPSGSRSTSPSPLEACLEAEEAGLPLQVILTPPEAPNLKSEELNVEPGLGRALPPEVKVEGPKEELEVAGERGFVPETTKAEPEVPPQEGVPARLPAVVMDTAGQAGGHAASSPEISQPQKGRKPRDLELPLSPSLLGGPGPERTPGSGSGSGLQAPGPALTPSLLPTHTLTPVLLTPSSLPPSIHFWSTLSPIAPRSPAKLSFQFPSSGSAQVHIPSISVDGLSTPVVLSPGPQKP
# In short: as §1
# [3] = molecular target: T3, GABPA (Homo sapiens, UniProt Q06546 1-454)
# T3 sequence: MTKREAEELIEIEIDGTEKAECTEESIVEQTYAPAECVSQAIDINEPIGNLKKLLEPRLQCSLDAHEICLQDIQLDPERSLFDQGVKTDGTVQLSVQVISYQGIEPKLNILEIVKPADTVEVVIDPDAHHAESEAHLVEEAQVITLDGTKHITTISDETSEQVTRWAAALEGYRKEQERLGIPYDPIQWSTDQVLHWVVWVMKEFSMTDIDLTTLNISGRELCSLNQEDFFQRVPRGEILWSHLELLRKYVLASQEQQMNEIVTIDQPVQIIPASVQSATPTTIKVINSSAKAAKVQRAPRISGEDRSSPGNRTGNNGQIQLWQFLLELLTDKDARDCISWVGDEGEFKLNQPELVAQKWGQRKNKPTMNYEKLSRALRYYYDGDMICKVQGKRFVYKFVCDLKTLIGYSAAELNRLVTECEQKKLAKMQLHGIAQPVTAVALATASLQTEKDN
# In short: as §1
# [4] = molecular target: T4, ERG (Homo sapiens, UniProt P11308 1-479)
# T4 sequence: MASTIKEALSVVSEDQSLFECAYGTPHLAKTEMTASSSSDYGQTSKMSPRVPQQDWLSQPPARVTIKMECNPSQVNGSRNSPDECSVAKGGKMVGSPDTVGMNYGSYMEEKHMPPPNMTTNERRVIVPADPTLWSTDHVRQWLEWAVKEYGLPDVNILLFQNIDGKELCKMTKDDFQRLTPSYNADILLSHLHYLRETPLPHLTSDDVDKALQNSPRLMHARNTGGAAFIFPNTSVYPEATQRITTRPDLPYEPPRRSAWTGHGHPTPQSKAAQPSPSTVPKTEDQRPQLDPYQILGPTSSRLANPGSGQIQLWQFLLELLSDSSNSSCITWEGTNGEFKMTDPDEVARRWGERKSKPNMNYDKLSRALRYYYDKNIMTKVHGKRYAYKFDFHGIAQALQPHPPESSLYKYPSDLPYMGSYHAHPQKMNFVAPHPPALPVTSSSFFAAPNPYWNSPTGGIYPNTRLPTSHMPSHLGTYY
# In short: as §1
# [5] = molecular target: ELF1 (Homo sapiens, UniProt P32519 1-619)
# Chain of ELF1 (P32519 whole entry): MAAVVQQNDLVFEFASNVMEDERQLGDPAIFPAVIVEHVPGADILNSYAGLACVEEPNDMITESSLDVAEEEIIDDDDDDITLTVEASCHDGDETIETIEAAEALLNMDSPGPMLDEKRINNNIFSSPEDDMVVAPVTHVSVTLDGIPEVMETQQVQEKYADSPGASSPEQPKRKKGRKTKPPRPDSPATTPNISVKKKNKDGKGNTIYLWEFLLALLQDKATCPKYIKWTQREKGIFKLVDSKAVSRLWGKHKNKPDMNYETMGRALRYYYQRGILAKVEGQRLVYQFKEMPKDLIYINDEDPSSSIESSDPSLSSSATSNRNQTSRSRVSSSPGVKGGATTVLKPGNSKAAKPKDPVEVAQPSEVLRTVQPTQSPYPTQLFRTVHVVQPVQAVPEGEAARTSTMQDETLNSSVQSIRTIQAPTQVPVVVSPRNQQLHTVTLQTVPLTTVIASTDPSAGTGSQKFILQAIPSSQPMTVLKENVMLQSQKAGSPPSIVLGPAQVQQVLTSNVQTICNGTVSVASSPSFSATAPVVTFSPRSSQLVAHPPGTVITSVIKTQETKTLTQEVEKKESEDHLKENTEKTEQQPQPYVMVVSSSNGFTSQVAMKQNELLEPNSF
# In short: as §1
# [6] = molecular target: T5, EHF (Homo sapiens, UniProt Q9NZC4 1-300)
# T5 sequence: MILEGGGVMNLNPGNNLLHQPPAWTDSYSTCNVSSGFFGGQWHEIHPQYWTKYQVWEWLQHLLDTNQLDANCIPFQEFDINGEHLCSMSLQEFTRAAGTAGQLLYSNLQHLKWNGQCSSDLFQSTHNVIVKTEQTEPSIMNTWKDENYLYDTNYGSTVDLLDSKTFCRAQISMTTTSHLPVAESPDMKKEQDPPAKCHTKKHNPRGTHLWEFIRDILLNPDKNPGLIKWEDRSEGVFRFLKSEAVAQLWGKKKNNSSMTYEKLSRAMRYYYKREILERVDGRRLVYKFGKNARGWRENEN
# In short: as §1
# [7] = molecular target: SPI1 (Homo sapiens, UniProt P17947 1-270)
# In short: as §1
# [8] = molecular target: SPIB (Homo sapiens, UniProt Q01892 1-262)
# Chain of SPIB (Q01892 whole entry): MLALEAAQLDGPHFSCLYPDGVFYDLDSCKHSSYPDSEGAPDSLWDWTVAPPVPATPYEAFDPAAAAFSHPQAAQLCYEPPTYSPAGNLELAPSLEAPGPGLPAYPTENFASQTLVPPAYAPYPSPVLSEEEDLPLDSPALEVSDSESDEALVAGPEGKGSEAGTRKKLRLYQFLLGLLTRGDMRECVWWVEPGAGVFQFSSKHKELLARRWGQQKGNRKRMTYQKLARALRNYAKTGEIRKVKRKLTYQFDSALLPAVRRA
# In short: as §1
# [9] = molecular target: T6, ELK3 (Homo sapiens, UniProt P41970 1-407)
# T6 sequence: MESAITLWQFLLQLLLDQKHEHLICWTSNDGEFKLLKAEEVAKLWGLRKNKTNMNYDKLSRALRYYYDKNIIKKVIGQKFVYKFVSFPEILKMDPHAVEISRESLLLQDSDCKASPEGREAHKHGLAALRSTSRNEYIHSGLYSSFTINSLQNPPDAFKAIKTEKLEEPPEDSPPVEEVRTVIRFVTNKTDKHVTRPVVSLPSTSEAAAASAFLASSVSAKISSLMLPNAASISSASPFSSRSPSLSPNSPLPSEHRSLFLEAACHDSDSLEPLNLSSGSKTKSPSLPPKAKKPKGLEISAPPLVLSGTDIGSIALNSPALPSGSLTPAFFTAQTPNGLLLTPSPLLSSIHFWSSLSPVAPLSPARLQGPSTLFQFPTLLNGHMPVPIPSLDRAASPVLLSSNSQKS
# In short: as §1
sequence,measurement,setting,value
TATGGG,binding signal,[1],"1.23 fold enrichment (6-mer frequency, TF over GST control)"
same,binding signal,[2],"1.06 fold enrichment (6-mer frequency, TF over GST control)"
same,binding signal,[3],"1.25 fold enrichment (6-mer frequency, TF over GST control)"
same,binding signal,[4],"1.15 fold enrichment (6-mer frequency, TF over GST control)"
same,binding signal,[5],"1.16 fold enrichment (6-mer frequency, TF over GST control)"
same,binding signal,[6],"1.37 fold enrichment (6-mer frequency, TF over GST control)"
same,binding signal,[7],"1.21 fold enrichment (6-mer frequency, TF over GST control)"
same,binding signal,[8],"1.27 fold enrichment (6-mer frequency, TF over GST control)"
same,binding signal,[9],"1.18 fold enrichment (6-mer frequency, TF over GST control)"

# Source: publication PMC7862700, “An all-to-all approach to the identification of sequence-specific readers for epigenetic DNA modifications on cytosine”
